Hit rate of the full screen: of about 39,000 compounds, about 220 (0.56%) showed activity. Only a selection was taken, and actives are over-represented in it overall. A number with no mark means an inactive call.
These molecules were tested on Escherichia coli K-12 BW25113 (assay: relative growth (OD600 normalised to plate interquartile mean) (fraction); higher = less growth inhibition, active = 0.2 or less). Settings: 50 µM; LB; incubation time: overnight (16-24 h).
`CN(C)CCCNC(=O)C[C@@H]1CC[C@@H]2[C@@H](COc3ccc(NC(=O)c4cccc(F)c4)cc3C(=O)N2C)O1` showed a relative growth of 0.965.
In the case of `CO/N=C(\C(=O)N[C@@H]1C(=O)N2C(C(=O)O)=C(C[n+]3ccn4ncccc43)CS[C@H]12)c1nsc(N)n1`, the relative growth is reported as 0.0425 (active).
Molecule `C[C@H](NC(=O)C[C@H]1C=C[C@H](NC(=O)CN2CCOCC2)[C@@H](CO)O1)c1ccccc1` has a relative growth of 0.983.
Molecule `CC[C@@H](C)CCCC(=O)N[C@@H](CCN)C(=O)N[C@H](C(=O)N[C@@H](CCN)C(=O)N[C@H]1CCNC(=O)[C@H]([C@@H](C)O)NC(=O)[C@H](CCN)NC(=O)[C@H](CCN)NC(=O)[C@H](CC(C)C)NC(=O)[C@@H](CC(C)C)NC(=O)[C@H](CCN)NC1=O)[C@@H](C)O` has a relative growth of 0.262.
With `C[C@@H]1CN([C@H](C)CO)C(=O)c2cc(NC(=O)Nc3ccc(C(F)(F)F)cc3)ccc2O[C@H]1CN(C)Cc1ccc(C(F)(F)F)cc1` the relative growth was 1.02.
With `Oc1c(I)cc(Cl)c2cccnc12` the relative growth was 0.463.
Molecule `C[C@@H]1CN([C@@H](C)CO)C(=O)c2cc(C#Cc3ccc(F)cc3)cnc2O[C@@H]1CN(C)Cc1ccccn1` has a relative growth of 0.995.
In the case of `C[C@H]1CN([C@@H](C)CO)C(=O)c2cc(NC(=O)CCCCCC(=O)Nc3ccccc3N)ccc2O[C@H]1CN(C)CC1CCCCC1`, the relative growth is reported as 0.97.
Molecule `C[C@H]1CN([C@@H](C)CO)C(=O)CCCn2nncc2CO[C@@H]1CN(C)Cc1cccc2c1OCCCO2` has a relative growth of 0.992.
With `CCn1cc(C(=O)O)c(=O)c2cc(F)c(N3CCNCC3)cc21` the relative growth was 0.0456 (active).
In the case of `COc1ccc2c3c([nH]c2c1)[C@H](CO)N(C[C@]13CN(C1)C(=O)Cc1cccnc1)S(=O)(=O)c1ccc(cc1)C`, the relative growth is reported as 0.987.
`O=C(O)c1cnc(N2CCCC2)nc1` showed a relative growth of 1.03.
`C[C@H](CO)N1C[C@H](C)[C@@H](CN(C)Cc2ccc(Oc3ccccc3)cc2)Oc2c(NC(=O)Nc3ccc(C(F)(F)F)cc3)cccc2C1=O` was tested, and the relative growth was 0.795.
With `OC[C@H]1O[C@H](n2nnc3ccccc32)[C@@H](O)[C@@H](O)[C@@H]1O` the relative growth was 0.989.
In the case of `Cc1cn2nc([C@@H]3CCCCN3C(=O)c3cc(Cl)ccc3NS(C)(=O)=O)cc2nc1N1CC[C@H](N)C1`, the relative growth is reported as 0.981.
Molecule `C[C@H]1CN([C@@H](C)CO)S(=O)(=O)c2ccc(-c3cncnc3)cc2O[C@@H]1CN(C)C(=O)NC1CCCC1` has a relative growth of 1.
In the case of `C[C@H](CO)N1C[C@H](C)[C@H](CN(C)Cc2ccc3c(c2)OCO3)OCCCC[C@H](C)Oc2ccc(NS(=O)(=O)c3ccc(F)cc3)cc2C1=O`, the relative growth is reported as 0.995.
`CC1(C)SC2C(N3C(=O)C(c4ccccc4)NC3(C)C)C(=O)N2C1C(=O)[O-].[K+]` (centres undefined) was tested, and the relative growth was 0.0443 (active).
`C[C@@H]1CN([C@@H](C)CO)C(=O)c2cc(NC(=O)Nc3ccc4c(c3)OCO4)ccc2O[C@@H](C)CCCCO[C@@H]1CN(C)C(=O)NC1CCCCC1` was tested, and the relative growth was 1.04.
For `C/C=C/C1=C(C(=O)O)N2C(=O)[C@@H](NC(=O)[C@H](N)c3ccc(O)cc3)[C@H]2SC1`, the relative growth was 0.876.
`COC(=O)[C@@H](NC(=O)c1cccc(NC=O)c1O)[C@@H](C)O` gave a relative growth of 1.04.
With `COc1ccc2c(c1OCc1ccccc1)C[C@@H](C(=O)O)N(C(=O)C(c1ccccc1)c1ccccc1)C2` the relative growth was 1.02.
`C[C@@H]1CN([C@H](C)CO)C(=O)Cc2cc(NC(=O)C3CCCCC3)ccc2O[C@H]1CN(C)Cc1ccc(C(=O)Nc2ccccc2N)cc1` showed a relative growth of 0.979.
In the case of `Oc1c(Cl)cc(Cl)c(Cl)c1Cc1c(O)c(Cl)cc(Cl)c1Cl`, the relative growth is reported as 0.0546 (active).
In the case of `N=c1sccn1CC(=O)O`, the relative growth is reported as 1.04.
With `NC(=O)NN=Cc1ccc([N+](=O)[O-])o1` the relative growth was 0.0474 (active).
With `C=CC1=C(C(=O)O)N2C(=O)[C@@H](NC(=O)/C(=N\O)c3csc(N)n3)[C@H]2SC1` the relative growth was 0.0321 (active).
In the case of `CC=CC1=C(C(=O)O)N2C(=O)C(NC(=O)C(N)c3ccc(O)cc3)C2SC1` (centres undefined), the relative growth is reported as 1.08.
For `C[C@H](NC(=O)C[C@@H]1C=C[C@H](NC(=O)CN2CCOCC2)[C@H](CO)O1)c1ccccc1`, the relative growth was 1.02.
`COc1ccc(C2=C(N)C(=O)NC2=O)cc1OC` showed a relative growth of 0.93.
With `C=C1c2cccc(O)c2C(=O)[C@@H]2C(=O)[C@]3(O)C(=O)[C@@H](C(N)=O)C(=O)[C@@H](N(C)C)[C@@H]3[C@@H](O)[C@H]12` the relative growth was 0.0752 (active).
For `C[C@@H]1CN([C@H](C)CO)C(=O)c2cc(NS(=O)(=O)c3ccccc3)ccc2O[C@@H](C)CCCCO[C@H]1CN(C)Cc1ccc(C(F)(F)F)cc1`, the relative growth was 1.07.
With `C[N+](C)(C)CCCCCC[N+](C)(C)C.[Br-].[Br-]` the relative growth was 0.862.
`NCc1ccccc1-n1cccn1` gave a relative growth of 1.
In the case of `COC[C@H]1CN(C(=O)c2cccc(OC)c2)N1`, the relative growth is reported as 1.01.
`CCCCCCCCCCCCCCCC(=O)OC[C@@H](NC(=O)C(Cl)Cl)[C@H](O)c1ccc([N+](=O)[O-])cc1` was tested, and the relative growth was 1.03.
With `CC(C)(O/N=C(\C(=O)N[C@@H]1C(=O)N2C(C(=O)O)=C(C[N+]3(CCNC(=O)c4ccc(O)c(O)c4Cl)CCCC3)CS[C@H]12)c1csc(N)n1)C(=O)O` the relative growth was 0.0469 (active).
For `O=[N+]([O-])c1ccc(O)c2ncccc12`, the relative growth was 0.0542 (active).
Work on `C[C@H](CO)N1C[C@H](C)[C@@H](CN(C)Cc2ccc(C(=O)O)cc2)OCCCC[C@H](C)Oc2ccc(NC(=O)Nc3ccc4c(c3)OCO4)cc2C1=O` yielded a relative growth of 0.95.
Work on `COCC(=O)Nc1ccc2c(c1)C(=O)N(C)C[C@@H](OC)[C@H](C)CN(Cc1ccccc1C(=O)O)[C@H](C)CO2` yielded a relative growth of 1.02.
Work on `O=C(N/N=C/c1ccc(CO)o1)c1ccccn1` yielded a relative growth of 1.
`CO[C@H]1/C=C\O[C@@]2(C)Oc3c(C)c(O)c4c(O)c(c(/C=N/N=C/N5CCCCC5)c(O)c4c3C2=O)NC(=O)/C(C)=C\C=C/[C@H](C)[C@H](O)[C@@H](C)[C@@H](O)[C@@H](C)[C@H](OC(C)=O)[C@@H]1C` gave a relative growth of 0.65.
With `C[C@@H]1CN([C@@H](C)CO)C(=O)c2cc(NS(=O)(=O)c3ccc(F)cc3)ccc2O[C@@H](C)CCCCO[C@@H]1CN(C)C(=O)Nc1ccc2c(c1)OCO2` the relative growth was 1.01.
`Cc1cc(C(C)(C)CC(C)(C)C)ccc1OCCOCC[N+](C)(C)Cc1ccccc1.[Cl-]` was tested, and the relative growth was 0.0463 (active).
With `Cn1nnnc1SCC1=C(C(=O)[O-])N2C(=O)C(NC(=O)C(O)c3ccccc3)C2SC1.[Na+]` (centres undefined) the relative growth was 0.0463 (active).
Molecule `CC1(C)SC2C(NC(=O)Cc3ccccc3)C(=O)N2C1C(=O)[O-].[K+]` (centres undefined) has a relative growth of 0.576.
`COc1ccc2c3c(n(c2c1)C)[C@@H](CO)N(C[C@]13CN(C1)C(=O)CN1CCOCC1)C(=O)Nc1ccc(cc1)F` showed a relative growth of 0.977.
`Oc1ccccc1/N=C/c1ccncc1` was tested, and the relative growth was 0.953.
In the case of `CNC1CCC(c2ccc(Cl)c(Cl)c2)c2ccccc21.Cl` (centres undefined), the relative growth is reported as 0.261.
Work on `O=C(O)[C@H]1O[C@@H](Oc2c(-c3ccc(O)cc3)oc3cc(O)cc(O)c3c2=O)[C@H](O)[C@@H](O)[C@@H]1O` yielded a relative growth of 1.01.
Molecule `C[N+]1(C)C2CCC1CC(OC(=O)C(O)c1ccccc1)C2.[Br-]` (centres undefined) has a relative growth of 0.924.
With `CC1CCc2cc(F)cc3c(=O)c(C(=O)O)cn1c23` (centres undefined) the relative growth was 0.0455 (active).
`C[C@@H]1CN([C@@H](C)CO)C(=O)Cc2cc(NC(=O)Cc3cn(C)c4ccccc34)ccc2O[C@H]1CN(C)Cc1ccc(C(F)(F)F)cc1` gave a relative growth of 1.02.
For `Cc1noc(C)c1NC(=O)Nc1ccc2c(c1)C(=O)N([C@@H](C)CO)C[C@@H](C)[C@@H](CN(C)S(=O)(=O)c1ccccc1)OCCCC[C@H](C)O2`, the relative growth was 0.998.
In the case of `CC1CCc2c(N3CCC(O)CC3)c(F)cc3c(=O)c(C(=O)O)cn1c23` (centres undefined), the relative growth is reported as 0.0484 (active).
`Cc1noc(C)c1NC(=O)Nc1ccc2c(c1)C(=O)N([C@H](C)CO)C[C@@H](C)[C@H](CN(C)S(=O)(=O)c1cccs1)OCCCC[C@H](C)O2` gave a relative growth of 0.988.
In the case of `Cc1ccc(S(=O)(=O)Nc2ccc3c(c2)C(=O)N([C@@H](C)CO)C[C@H](C)[C@H](CN(C)S(C)(=O)=O)OCCCC[C@@H](C)O3)cc1`, the relative growth is reported as 1.
`CC1COc2c(N3CCN(C)CC3)c(F)cc3c(=O)c(C(=O)O)cn1c23` (centres undefined) was tested, and the relative growth was 0.0447 (active).
Work on `NC[C@H]1CCN(c2ccc(Oc3ccccc3)cc2)C1` yielded a relative growth of 0.669.
Work on `C[C@H]1CN([C@@H](C)CO)C(=O)Cc2cc(NC(=O)Nc3ccc(C(F)(F)F)cc3)ccc2O[C@@H]1CN(C)C(=O)Nc1ccc(F)cc1` yielded a relative growth of 1.01.
Work on `CCC(CC)c1ccc(O)cc1` yielded a relative growth of 0.994.
In the case of `CN1CCN(c2c(F)cc3c(=O)c(C(=O)O)cn4c3c2OCN4C)CC1`, the relative growth is reported as 0.0475 (active).
For `Cc1ccc(S(=O)(=O)N(C)C[C@@H]2Oc3c(NC(=O)c4ccncc4)cccc3C(=O)N([C@@H](C)CO)C[C@H]2C)cc1`, the relative growth was 0.999.
`COc1cccnc1N` was tested, and the relative growth was 0.99.
In the case of `C[C@H]1CN([C@@H](C)CO)C(=O)c2cccc(NS(=O)(=O)c3cccs3)c2O[C@@H]1CN(C)S(=O)(=O)c1ccc(F)cc1`, the relative growth is reported as 1.02.
`Nc1c2c(=O)[nH]c(=O)cc-2[nH]n1-c1ccccc1` showed a relative growth of 0.972.
For `C[C@H]1CCCCO[C@@H](CN(C)S(=O)(=O)c2ccc(Cl)cc2)[C@@H](C)CN([C@@H](C)CO)C(=O)c2cc(NC(=O)NC3CCCCC3)ccc2O1`, the relative growth was 1.
`CC(=O)N[C@H](C)c1cn(C)nc1C` gave a relative growth of 1.03.
For `COc1ccc(NC(=O)Nc2ccc3c(c2)C(=O)N([C@H](C)CO)C[C@@H](C)[C@@H](CN(C)S(=O)(=O)c2cccs2)OCCCC[C@@H](C)O3)cc1`, the relative growth was 1.02.
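Note: Wild-type cells incubated without shaking, value is the mean of two biological replicates.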
